# From PubChem BioAssay (Tox21)
# Values without a mark were called inactive. Unless noted, calls follow the shape of the dose curve; as a rule, active = well fitted curve in the direction sought with a large enough effect in the repeat runs; inconclusive = weak or mixed curves; inactive = no such curve, though single readings can be large; an effect the other way counts as inactive or inconclusive. Inconclusive results are not listed.
# Molecular target: Thyrotropin-releasing hormone receptor (Homo sapiens) (UniProt P34981)
# Sequence (P34981 whole entry, looked up): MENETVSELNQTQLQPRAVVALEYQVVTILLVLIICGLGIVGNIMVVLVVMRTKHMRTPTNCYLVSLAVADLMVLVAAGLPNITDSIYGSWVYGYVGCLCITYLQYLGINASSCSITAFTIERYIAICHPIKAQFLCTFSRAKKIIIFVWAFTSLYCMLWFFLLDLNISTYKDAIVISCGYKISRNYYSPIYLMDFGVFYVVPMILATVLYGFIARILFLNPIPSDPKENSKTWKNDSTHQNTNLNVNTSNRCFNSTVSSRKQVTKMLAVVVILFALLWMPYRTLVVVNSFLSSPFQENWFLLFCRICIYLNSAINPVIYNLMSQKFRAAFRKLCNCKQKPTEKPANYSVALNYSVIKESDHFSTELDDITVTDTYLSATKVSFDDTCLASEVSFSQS
# Test: qHTS assay to identify small molecule agonists of the thyrotropin-releasing hormone receptor (TRHR) signaling pathway (AID 1346891; calls by dose curve;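 also: HEK293 cells expressing TRHR with calcium dye readout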)
# Conditions: TRHR-HEK293 calcium fluorescence, agonist mode; series mostly up to 57.6 µM; activation: at the top concentration
# Summary of the method: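 Agonist-mode calcium mobilisation screen: TRHR-transfected HEK293 cells cultured overnight (18 h), dye-loaded for 2 h at 37 °C, exposed to compounds, and monitored by fluorescence for 3 min.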
# % is scaled to controls: 0 for no effect and ±100 for the full control effect.
row,Compound,activation
1,c1ccc2sc(SN3CCOCC3)nc2c1,-0.074% [at 26.5 µM]
2,Cc1cccc(C)c1NC(=O)CC12CCCN1CCC2,0.207% [at 26.5 µM]
3,CCCCCC(=O)OCCc1ccccc1,0.253%
4,C[N+]1(C)[C@@H]2CC(OC(=O)[C@H](CO)c3ccccc3)C[C@H]1[C@@H]1O[C@@H]12 (some centres not stated),-0.0428% [at 26.5 µM]
5,CO[Si](C)(OC)c1ccccc1,-0.141%
6,C=CC(=O)OCCCl,-0.0723%
7,CC(C)(C#N)Nc1nc(Cl)nc(NC2CC2)n1,-1.11%

# Tested on: not listed separately
# Test: Human pregnane X receptor (PXR) small molecule agonists, qHTS cell viability counter screen (AID 1346977); also: nearly all actives have a fitted effect of over 50% in size
# Conditions: PXR-Luc HepG2 viability, CellTiter-Fluor, 24 h; series mostly up to 92.4 µM; activity change, negative = cytotoxicity: at the top concentration
# Summary of the method: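 Measures live-cell protease fluorescence (CellTiter-Fluor) in PXR-Luc HepG2 cells treated 24hr with compounds at 37C. Cells had 5hr to attach before pin transfer of DMSO solutions.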
row,Compound,"activity change, negative = cytotoxicity"
1,CCCc1nn(C)c2c(=O)[nH]c(-c3cc(S(=O)(=O)N4CCN(C)CC4)ccc3OCC)nc12,1.22% [at 42.5 µM]
2,CCOC(=O)COc1cc(-n2ncc(C(F)(F)F)c(C)c2=O)c(F)cc1Cl,-1.65%
3,CCC(=O)OCc1ccccc1,-1.81%
4,CCN1C=CN(C)C1C (configuration not stated),5.06%
5,C1CCC2(CCCCO2)OC1,6.45%
6,CC(=O)N[C@H]1[C@H]([C@H](O)[C@H](O)CO)OC(C(=O)O)=C[C@@H]1N=C(N)N,-0.175% [at 42.5 µM]
7,Cc1c(N)c(=O)n(-c2ccccc2)n1C,32.9% [at 42.5 µM]
8,CN(C)CCN(C)CCN(C)C,1.55%
9,CCCO[Si](OCCC)(OCCC)OCCC,35.3%
10,CCO[Si](OCC)(OCC)c1ccccc1,2.41%
11,COc1ccccc1OCC1CNC(=O)O1 (configuration not stated),-1.61% [at 42.5 µM]
12,C[C@@H]1CCC[C@H](C)N1,8.4% [at 42.5 µM]
13,CCCCCCCCCCCCSC,7.1%
14,C=CC(C)(CCC=C(C)C)OC(=O)CC (configuration not stated),-0.712%
15,CN1[C@@H]2CC[C@H]1CC(OC(=O)C(O)c1ccccc1)C2 (some centres not stated),-3.66% [at 42.5 µM]
16,C[C@H]1[C@H](NC(=O)/C(=N/OC(C)(C)C(=O)O)c2csc(N)n2)C(=O)N1S(=O)(=O)O (stereo in doubt),13.1% [at 42.5 µM]
17,CC(C)C[C@@H](N)C(=O)O,28.2% [at 19 µM]
18,CCOC(=O)C(=O)CCCCCCl,1.35% [at 42.5 µM]
19,CO[C@@]1(NC(=O)C(C(=O)O)c2ccc(O)cc2)C(=O)N2C(C(=O)O)=C(CSc3nnnn3C)CO[C@@H]21 (some centres not stated),7.42% [at 42.5 µM]
20,c1ccc2sc(SN3CCOCC3)nc2c1,-0.377% [at 42.5 µM]
21,Cc1cccc(C)c1NC(=O)CC12CCCN1CCC2,11.9% [at 42.5 µM]
22,C[N+]1(C)[C@@H]2CC(OC(=O)[C@H](CO)c3ccccc3)C[C@H]1[C@@H]1O[C@@H]12 (some centres not stated),9.59% [at 42.5 µM]
23,CC(C)[C@H]1CC[C@@H](C)CC1=O,-2.47%
24,NC(=O)N[C@@H](CCC(=O)O)C(=O)O,6.27% [at 42.5 µM]
25,C=CCCC(=O)O,10.4%
26,C=CCCCCCCCCC(=O)OCC,7.58%
27,CCC(C)(CN(C)C)OC(=O)c1ccccc1 (configuration not stated),7.45% [at 42.5 µM]
28,C=CC(=O)OCCCl,0.927%

# Tested on: not listed separately
# Test: Caspase-3/7 induction in HepG2 cells by small molecules, qHTS assay (AID 1346978); also: nearly all actives have a fitted effect of over 15% in size
# Conditions: HepG2 caspase-3/7 activation, Caspase-Glo luminescence, 17 h; series mostly up to 92.4 µM; caspase activation: at the top concentration
# Summary of the method: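 Wild-type HepG2 cells (2,000/well) were settled 5 h at 37 C, 5% CO2, then exposed to compounds in DMSO for 17 h. Caspase-3/7 activity was read by luminescence 30 min after adding Caspase-Glo 3/7 reagent at room temperature.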
row,Compound,caspase activation
1,CCCc1nn(C)c2c(=O)[nH]c(-c3cc(S(=O)(=O)N4CCN(C)CC4)ccc3OCC)nc12,-0.433% [at 42.5 µM]
2,CN(C)C(=O)Oc1ccc[n+](C)c1,0.732% [at 42.5 µM]
3,CCC(=O)OCc1ccccc1,0.155%
4,CCN1C=CN(C)C1C (configuration not stated),-0.548%
5,C1CCC2(CCCCO2)OC1,0.0628%
6,CCC(C(=O)NC(=O)NC(C)=O)c1ccccc1 (configuration not stated),0.184% [at 42.5 µM]
7,CC(=O)N[C@H]1[C@H]([C@H](O)[C@H](O)CO)OC(C(=O)O)=C[C@@H]1N=C(N)N,0.588% [at 42.5 µM]
8,Cc1c(N)c(=O)n(-c2ccccc2)n1C,-0.852% [at 42.5 µM]
9,CN(C)CCN(C)CCN(C)C,-1.27%
10,CN1CCC(=C2c3ccccc3CCc3cccnc32)CC1,-0.983% [at 42.5 µM]
11,COc1ccccc1OCC1CNC(=O)O1 (configuration not stated),-0.279% [at 42.5 µM]
12,C[C@@H]1CCC[C@H](C)N1,0.468% [at 42.5 µM]
13,CN1CCN(c2cc3c(nn2)Oc2ccccc2N3C)CC1,-12.1% [at 19 µM]
14,CCCCCCCCCCCCSC,-1.27%
15,C=CC(C)(CCC=C(C)C)OC(=O)CC (configuration not stated),-0.848%
16,COc1ccnc(CS(=O)c2nc3cc(OC(F)F)ccc3[nH]2)c1OC (configuration not stated),-1.45%

row,Compound,caspase activation
1,C[C@H]1[C@H](NC(=O)/C(=N/OC(C)(C)C(=O)O)c2csc(N)n2)C(=O)N1S(=O)(=O)O (stereo in doubt),-1.4% [at 42.5 µM]
2,CCOC(=O)C(=O)CCCCCCl,0.305% [at 42.5 µM]
3,CO[C@@]1(NC(=O)C(C(=O)O)c2ccc(O)cc2)C(=O)N2C(C(=O)O)=C(CSc3nnnn3C)CO[C@@H]21 (some centres not stated),-0.176% [at 42.5 µM]
4,c1ccc2sc(SN3CCOCC3)nc2c1,-2.26% [at 42.5 µM]
5,Cc1cccc(C)c1NC(=O)CC12CCCN1CCC2,0.35% [at 42.5 µM]
6,CCCCCC(=O)OCCc1ccccc1,0.284%
7,C[N+]1(C)[C@@H]2CC(OC(=O)[C@H](CO)c3ccccc3)C[C@H]1[C@@H]1O[C@@H]12 (some centres not stated),-0.249% [at 42.5 µM]
8,CC(C)[C@H]1CC[C@@H](C)CC1=O,3.63%
9,CCC(C)(CCCC(C)C)OC(C)=O (configuration not stated),0.175%
10,NC(=O)N[C@@H](CCC(=O)O)C(=O)O,0.0826% [at 42.5 µM]
11,C=CCCC(=O)O,-1.34%
12,C=CCCCCCCCCC(=O)OCC,-0.768%
13,CO[Si](C)(OC)c1ccccc1,0.101%
14,CCC(C)(CN(C)C)OC(=O)c1ccccc1 (configuration not stated),3.7% [at 42.5 µM]
15,C=CC(=O)OCCCl,0.915%
16,CC(C)(C#N)Nc1nc(Cl)nc(NC2CC2)n1,-0.942%
